# Compound activity as filed in PubChem BioAssay.
# Compounds with a hit are over-represented: about 2.4% of the library has one in this group of screens.
# Platelet DG rel: modulates dense granule release in human platelets | human platelet-rich plasma, SFLLRN dense granule ATP release, luminescence | inhibition, %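 (compounds screened at 7.5 µM in platelet-rich plasma)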 | 300,000 tested, 0.22% active | AID 1663;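 active = mean replicate score, as percent of positive control, at or above 50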
# SENP7 block: inhibitors of human SENP7 protease | Q9BQF6 | recombinant SENP7, Z-RLRGG-aminoluciferin luminescence, 40 min | inhibition, % at 5 µM | 330,000 tested, 1.5% active;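 active = inhibition above about 50% at the single test dose, limit read from the data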;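 also: plate controls were DMSO with enzyme for no effect and no enzyme buffer wells for full effect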
# SENP8 block-1: blocks human SENP8 cleavage of Nedd8 substrate; recombinant SENP8, Nedd8 substrate fluorescence; 360,000 tested, 0.64% active; inhibition, % at 20 µM; in the data active = inhibition mostly above about 40%, no sharp cut-off; inactive = mostly below about 27%
# SENP8 block-2: inhibitors of human SENP8 protease. 330,000 tested, 1.2% active. Q96LD8. inhibition, % at 10 µM. purified SENP8, Z-RLRGG-aminoluciferin cleavage, luminescence. AID 2540; in the data active = inhibition above about 50%
# SENP6 inh: blocks the human protease SENP6 | inhibition, % at 10 µM | 330,000 tested, 1.8% active | AID 2599 | Recombinant SENP6 catalytic domain, aminoluciferin luminescence;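 active = inhibition above about 50% at the single tested dose, limit read from the data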;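 also: plate controls were DMSO wells with enzyme for no effect and DMSO wells lacking enzyme for full effect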
# Target sequence (Q9GZR1 628-1112 limits assumed): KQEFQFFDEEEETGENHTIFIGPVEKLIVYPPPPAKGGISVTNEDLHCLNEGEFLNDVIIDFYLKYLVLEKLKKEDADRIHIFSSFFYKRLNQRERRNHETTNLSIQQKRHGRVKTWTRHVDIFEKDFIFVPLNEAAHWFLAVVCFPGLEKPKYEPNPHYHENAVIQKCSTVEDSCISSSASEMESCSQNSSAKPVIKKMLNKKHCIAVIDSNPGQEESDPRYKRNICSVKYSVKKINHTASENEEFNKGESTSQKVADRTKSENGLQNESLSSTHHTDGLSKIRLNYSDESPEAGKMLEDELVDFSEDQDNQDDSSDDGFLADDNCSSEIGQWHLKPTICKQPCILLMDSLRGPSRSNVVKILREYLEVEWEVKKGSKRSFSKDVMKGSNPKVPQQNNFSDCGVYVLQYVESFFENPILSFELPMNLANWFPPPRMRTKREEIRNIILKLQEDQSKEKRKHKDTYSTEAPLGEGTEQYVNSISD
# SENP8 confirm: confirmation of human SENP8 protease inhibitors; shares compounds with SENP7 block; Recombinant SENP8, Z-RLRGG-aminoluciferin luminescence, 60 min; inhibition, % at 12.5 µM; 6,200 tested, 40% active; AID 488912;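 active = mean inhibition across replicates above about 50%, limit read from the data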
# SENP6 confirm: confirmation of human SENP6 protease inhibitors. shares compounds with SENP7 block. recombinant SENP6, Z-RLRGG-aminoluciferin luminescence. inhibition, % at 12.5 µM. 6,200 tested, 58% active. AID 488915
# SENP7 confirm: confirmation of human SENP7 protease inhibitors; shares compounds with SENP7 block; recombinant SENP7, Z-RLRGG-aminoluciferin luminescence, 40 min; inhibition, % at 12.5 µM; 6,200 tested, 69% active; AID 488917
# Casp3 SENP sel: selectivity test for SENP inhibitors: human caspase-3 inhibition. shares compounds with SENP7 block. purified caspase-3, Z-DEVD-aminoluciferin luminescence, 60 min. inhibition, % at 12.5 µM. 6,200 tested, 60% active;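 active = mean inhibition above about 50%, limit read from the data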;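 also: plate controls were enzyme with DMSO for no effect and wells without caspase-3 for full effect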
# SENP luc ctr: luminescence interference (SENP counter-screen) | AID 488919 | shares compounds with SENP7 block | inhibition, % at 12.5 µM | Pre-incubated SENP8/Z-RLRGG-aminoluciferin, luciferase luminescence interference | 6,200 tested, 39% active;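 active = mean inhibition above about 50% when retested at one dose, limit read from the data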;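 also: plate controls were DMSO wells with completed reaction for no effect and substrate without enzyme for full effect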
# * hit, by the source's call; i = inactive; ? = inconclusive; · = not tested or not shown.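 The calls were made as follows, unless noted: active = mean inhibition above about 50% in the one-dose retest (limit read from the data); inactive = the rest.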
SMILES,Platelet DG rel,SENP7 block,SENP8 block-1,SENP8 block-2,SENP6 inh,SENP8 confirm,SENP6 confirm,SENP7 confirm,Casp3 SENP sel,SENP luc ctr
Cc1ccc(S(=O)(=O)N(C)C[C@@H]2OCc3cnnn3CCCC(=O)N([C@@H](C)CO)C[C@@H]2C)cc1,·,·,6.7,·,·,·,·,·,·,·
COC(=O)c1ccc(COc2ccccc2/C=C/C(=O)c2ccc(OCC(=O)O)cc2)cc1,7.3,5.3,16.7,31.4,55.4*,16.3,10.2,29.8,27.0,48.6
CCCCOCCCNC(=O)C[C@@H]1C[C@@]2(C(=O)OC)CC(C)(C)CC=C2N(CCc2ccc(OC)c(OC)c2)C1=O,·,·,28.0,·,·,·,·,·,·,·
C/C(=N\NC(=O)c1cc2ccccc2cc1O)c1cccs1,6.4,88.6*,-45.0,86.5*,92.6*,11.9,93.8*,101.2*,95.6*,33.5
CS(=O)(=O)Nc1ccc(C(=O)Nc2ccc3ccccc3c2)cc1,-2.4,57.8*,1.1,-1.5,37.5,4.1,1.3,65.2*,48.4,25.0
Cc1ccccc1N=Nc1c(N)n[nH]c1N,4.0,1.7,33.3,-2.3,4.3,·,·,·,·,·
CC1(C(=O)NS(=O)(=O)C2CC2)CCCN(C(=O)/C=C/c2ccccc2)C1 (stereo not given),·,·,20.3,·,·,·,·,·,·,·
O=C(Oc1ccc(/C=N/Nc2ccccc2)cc1)c1ccccc1,2.4,-0.7,17.3,-9.9,-13.3,·,·,·,·,·
c1ccc(CSc2ncnc3c2cnn3-c2ccccc2)cc1,-9.9,71.7*,-4.6,54.5*,71.0*,8.6,7.1,18.8,4.6,7.9
COc1ccc(CC(=O)Nc2ccc(-c3cn4ccccc4n3)cc2)cc1,?,-13.2,i,-13.9,-2.6,·,·,·,·,·
C[C@H](CO)NC(=O)c1nc[nH]c1C(=O)N[C@H](C)c1ccccc1,·,·,10.4,·,·,·,·,·,·,·
COc1ccccc1N1CCN(/N=C/c2ccc(Cl)c([N+](=O)[O-])c2)CC1,10.9,3.0,19.4,-27.3,6.9,·,·,·,·,·
CC(C)N1C(=O)S/C(=C\c2ccc(-c3ccc(Cl)c(C(=O)O)c3)o2)C1=O,-0.1,77.3*,-191.3,86.4*,91.2*,94.1*,93.7*,98.7*,37.7,89.5*
O=C(/C=C/c1ccco1)Nc1scc(-c2ccccc2)c1C(=O)O,4.3,95.0*,-4.4,97.1*,97.8*,98.1*,98.8*,102.1*,97.9*,97.4*
O=C(COC(=O)c1ccc[nH]c1=O)Nc1cc(S(=O)(=O)N2CCCCCC2)ccc1Cl,·,-5.8,-54.1,13.6,-4.9,·,·,·,·,·
Cn1c2ccsc2c2ncn(Cc3ccccc3F)c(=O)c21,·,0.7,-373.3,-4.5,7.5,·,·,·,·,·
COc1ccccc1NS(=O)(=O)c1cccc(-n2c(O)c(C=Nc3ccccc3C(=O)O)c3ccccc3c2=O)c1,-6.2,6.4,2.3,21.4,51.6*,40.8,37.9,36.6,17.9,3.9
O=C(N/N=C\c1ccc([N+](=O)[O-])s1)c1cncc(Br)c1,-0.2,15.0,36.9,8.8,69.7*,-0.5,18.7,-7.0,3.7,3.5
COc1ccc(-c2csc(NC(=O)c3cccs3)c2C(=O)O)cc1OC,0.8,44.8,-18.9,60.1*,30.6,3.9,71.9*,89.8*,74.7*,75.8*
COc1cccc(C(=O)/C=C/Nc2ccc(NC(C)=O)cc2)c1,35.1,86.8*,-98.5,79.3*,92.7*,89.9*,89.0*,97.5*,87.2*,89.0*
CC(=O)c1cc(O)c2ccccc2c1O,4.8,8.3,-17.8,26.7,59.7*,1.2,10.2,-1.6,-1.6,1.0
CN1CCc2c(sc(NC(=O)c3ccc4ccccc4c3)c2C(N)=O)C1,42.7,68.4*,-315.1,66.5*,61.9*,59.0*,61.4*,88.2*,61.2*,43.6
COc1ccccc1CC(=O)OC(C)C(=O)Nc1ccc(S(=O)(=O)N2CCCCC2)cc1 (stereo not given),·,-5.3,1.8,-9.2,-6.9,·,·,·,·,·
O=c1c2ccccc2sn1-c1ccc(Cl)cc1,·,·,8.9,·,·,·,·,·,·,·
CCOc1ccc(N(C(C)C(=O)Nc2ccc(OC)cc2)S(C)(=O)=O)cc1 (stereo not given),3.4,70.6*,11.0,-9.3,-0.5,6.3,6.7,-7.5,-1.7,-3.6
